Results on 14 compounds are retold here after PubChem BioAssay (NCI).

The test system of the test is MDA-MB-468 breast. Kind of test: NCI-60 one-dose screen, 48 h (100 = growth as untreated, 0 = no growth, -100 = all killed). The note with it: 10 µM unless noted.

The panel holds about 83,000 compounds, 20% with a hit somewhere; the sample as a whole holds those more often.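 The test compound was applied at a single concentration to cells in 96-well plates for 48 hours, and percent growth was recorded.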 A number with no mark means an inactive call. The source made the active and inactive calls. How the source made its calls: active means growth percent below 10; inactive means the rest.

In the case of `COc1ccc(NC(=S)/N=c2\oc3c(OC)cccc3cc2-c2cc3ccccc3[nH]2)cc1`, the growth was 82.1%.

As for `COc1cc(Cn2cc3c(c2)-c2onc(CN4CCOCC4)c2CC3)cc(OC)c1OC`, the growth was 81.5%.

`N=C(N)c1ccc(-c2ccc(-c3ccccc3)o2)o1`: the growth was 14.3%.

Regarding `Cc1cccc(/C=C/c2nn3c(-c4ccco4)nnc3s2)c1`, the growth is 93.9%.

Regarding `N#Cc1ccc(N2Cc3ccccc3OC3=C2C(=O)c2c(O)ccc(O)c2C3=O)cc1`, the growth is -18.8% (active).

Consider `Cc1cc(N(CCCNc2ccnc3cc(Cl)ccc23)Cc2ccc3c(c2)OCO3)nc(N2CCOCC2)n1`, for which the growth is -14.4% (active).

For `c1ccc(-c2oc(-c3ccccc3)c3ccccc23)cc1`, the growth was 109%.

Consider `O=[N+]([O-])c1ccc(N=Nc2c(Cl)cc(O)cc2Cl)cc1`, for which the growth was -11.7% (active).

For the compound `Cc1cc(-c2ccccc2)cc(SC#N)[n+]1[O-]`, the growth is 34.8%.

Regarding `O=C1/C(=C/c2ccc([N+](=O)[O-])cc2)SC(=Nc2ccccc2)N1Nc1ccccc1`, the growth was 87.8%.

With `CCCN(CCC)CCCNC(=O)c1cc2c(-c3ccc(OC)c(OC)c3)nn(C)c2s1`, the growth is 39%.

`CC1=CNNc2c3ncnc-3ncn21`: the growth is 95.1%.

As to `CN1CCN(c2ccc(Nc3nc(NCCNS(=O)(=O)c4ccccc4)c4sccc4n3)cc2)CC1`, the growth was 90.5%.

As to `COc1cc(C2CC(c3ccc(Cl)cc3)=NN2C=O)ccc1Oc1ccnc2cc(Cl)ccc12` (centres undefined), the growth was 39.7%.
